Screening results (PubChem)
AmpC no deterg: qHTS Inhibitors of AmpC Beta-Lactamase (assay without detergent). P00811. AmpC nitrocefin hydrolysis, absorbance 480 nm, 0.0001% Triton. Potency, µM (highest dose often 57.1 µM), usual class: inhibitors. 330,000 compounds, 0.52% hits; further: nearly all actives have a fitted effect of over 20% in size
Target sequence (P00811 whole entry, looked up): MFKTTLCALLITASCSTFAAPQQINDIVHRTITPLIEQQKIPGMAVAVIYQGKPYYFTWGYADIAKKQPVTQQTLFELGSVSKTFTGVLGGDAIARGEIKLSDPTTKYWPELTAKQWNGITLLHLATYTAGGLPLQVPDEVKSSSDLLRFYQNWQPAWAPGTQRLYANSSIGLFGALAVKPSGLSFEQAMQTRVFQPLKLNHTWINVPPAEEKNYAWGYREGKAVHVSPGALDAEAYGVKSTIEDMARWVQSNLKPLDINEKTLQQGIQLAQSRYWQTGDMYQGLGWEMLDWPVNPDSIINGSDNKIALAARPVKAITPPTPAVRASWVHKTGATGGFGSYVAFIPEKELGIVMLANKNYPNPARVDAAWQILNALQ
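AmpC (5.3 nM in the dispensed reagent) in 20 mM phosphate pH 7.0 with 0.01% (detergent screen) or 0.0001% Triton X-100 was preincubated with compounds for 15 min at room temperature. Nitrocefin was then added from an 800 uM solution, and hydrolysis was followed at 480 nm.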
FMDV inh: High Throughput Screening for Foot and Mouth Disease Virus Antivirals; FMDV antiviral cell-based qHTS; Potency, µM (series often up to 57.9 µM), hits mostly inhibitors; 410,000 compounds, 1.2% hits; AID 1159524, 2015; calls by dose curve; tested in HEK293T cells; further: read-out not given here; nearly all actives have a fitted effect of over 45% in size
HCMV antiviral: qHTS Assay for inhibitors of the human cytomegalovirus (HCMV). HFF cells, HCMV-luciferase reporter, 72 h; active compounds read low. activity change, negative = inhibition, % at 57.5 µM. 410,000 compounds, 4.5% hits; in the data active means activity change below about -60%; inconclusive means no clear call, values can overlap the other calls; inactive means above about -39%
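Screen run at 2 compound doses on HFFs infected with reporter HCMV, MOI 1 PFU/cell. Luciferase activity from cell lysates at 72 h post infection gave inhibition relative to buffer-only and Salinomycin wells.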
AmpC inh detg: qHTS Inhibitors of AmpC Beta-Lactamase (assay with detergent) | P00811 | AmpC hydrolysis of nitrocefin, absorbance 480 nm, 0.01% Triton | Potency, µM (titrated, usually from 114 µM), hits mostly inhibitors | 370,000 compounds, 0.041% hits | AID 485294, 2010; further: nearly all actives have a fitted effect of over 25% in size
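20 mM phosphate pH 7.0 + 0.01% (detergent screen) or 0.0001% Triton X-100; 5.3 nM AmpC reagent; cpd preinc 15 min RT; nitrocefin (800 uM stock) to start; A480 q20 s × 4 min; Activity was normalised to no-enzyme and no-compound control wells.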
HCV inh: qHTS Assay for Inhibitors of Hepatitis C Virus (HCV) | Huh7.5.1 HCVcc-Cre infection, luciferase reporter, 44 h | Potency, µM (titrated, usually from 41.8 µM), actives largely listed as inhibitors | 340,000 compounds, 3.4% hits
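Compounds are dispensed onto cells plated 4 h earlier at 1,000 per well, with HCVcc-Cre virus (about 0.5 moi) added next. Following 44 h of culture, luminescent signal is measured for 15 sec after 15 min with substrate at room temperature.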
Each line names hits and unclear results; the compound was inactive in the other large screens; ! = not confirmed by another sample. Only some compounds are listed: those with a hit (about 7.3% of all), similar ones and a draw of the others. Unless noted, the call rests on the fitted dose curve; in most records, active means well fitted curve in the direction sought with a large enough effect; inconclusive means small, poorly fitted or top-dose-only effect, or another doubt; inactive means no such curve, though single readings can be large; an effect the other way counts as inactive or inconclusive.

O=C(CSc1cn(CC(=O)N2CCCC2)c2ccccc12)Nc1ccc(Cl)cc1	FMDV inh inconclusive (no result: AmpC no deterg, HCV inh)
Cc1ccc(OCC(=O)Nc2ccc3c(c2)nc(CCN2CCN(c4ccccn4)CC2)n3C)cc1	FMDV inh 3.55µM, HCMV antiviral -76.5 (no result: AmpC no deterg, AmpC inh detg, HCV inh)
COC(=O)C(NC(=O)OCc1ccccc1)(c1ccc(Cl)cc1)C(Nc1ccccc1)c1ccccc1 (stereo not given)	none (no result: AmpC no deterg, FMDV inh, AmpC inh detg, HCV inh)
CC(=O)c1ccc(OCc2cc(C(=O)N3CCN(c4ccccc4)CC3C)no2)cc1 (stereo not given)	AmpC inh detg inconclusive, HCV inh 22.4µM
COc1ccc(O)c(C(=O)N2CCC3(CC2)c2ccccc2[C@@H](NC(=O)c2ccccn2)[C@@H]3OC)c1	none (no result: AmpC no deterg, HCMV antiviral, AmpC inh detg, HCV inh)
COc1ccc(OC)c(NC(=O)c2cc(OC(C)=O)cc(C(=O)Nc3cc(OC)ccc3OC)c2)c1	FMDV inh 28µM, HCMV antiviral inconclusive, AmpC inh detg inconclusive, HCV inh inconclusive
O=C(CSc1nc2c(c(C(F)(F)F)n1)CCc1ccccc1-2)NCc1ccco1	HCV inh inconclusive
CC(C)CCNC(=O)CN1C(=O)COc2ccc(S(=O)(=O)N3CCOCC3)cc21	FMDV inh inconclusive (no result: AmpC no deterg, HCV inh)
COc1ccc(NC(=O)CN2C(=O)c3ccccc3S2(=O)=O)cc1S(=O)(=O)N1CCOCC1	none
COc1ccc(-c2ccc(=O)n(CC(=O)Nc3ccc(OC)c(OC)c3)n2)cc1	HCMV antiviral active (no result: AmpC no deterg, HCV inh)
CC(C)c1c(C(=O)NCc2ccccn2)cnn1-c1nccc(-c2ccccc2F)n1	none (no result: AmpC no deterg, HCMV antiviral, AmpC inh detg, HCV inh)
Cc1ccccc1C(=O)OC1OC(=O)C(Cl)=C1Nc1ccc(C(=O)O)cc1 (stereo not given)	AmpC no deterg 1.1µM, AmpC inh detg 1.3µM
Cc1ccc(C(=O)CSc2ncnc3sc4c(c23)CCC(C)C4)cc1 (stereo not given)	HCMV antiviral -99.4, HCV inh inconclusive
COc1cccc(NC(=O)c2ccc(N3C(=O)C4CC=CCC4C3=O)cc2)c1 (stereo not given)	HCV inh inconclusive (no result: AmpC no deterg, AmpC inh detg)
CCOC(=O)c1ccc(NC(=O)NC2CC3CCC(C2)N3)cc1 (stereo not given)	HCV inh 17.8µM
CCOC(=O)c1cc(-c2ccccc2)n(CC(=O)NCc2ccccc2OC)c1C	HCMV antiviral -60.6 (no result: AmpC no deterg, HCV inh)
O=C(Nc1cccc(NC(=O)c2cccs2)c1)c1ccc(Br)o1	AmpC no deterg 25µM
CSc1nsc(/C=C/Nc2ccc(Cl)cc2)c1C#N	AmpC no deterg 17.8µM, HCV inh inconclusive
C=CCCC(=O)N[C@H]1CC[C@@]23CCCN2C(=O)CCC[C@H]3[C@H]1Cc1ccccc1	none (no result: AmpC no deterg, FMDV inh, AmpC inh detg, HCV inh)
CSc1ccc(Cn2c(C)c(C(=O)NCc3ccc(Cl)c(Cl)c3)sc2=O)cc1	none (no result: AmpC no deterg, AmpC inh detg, HCV inh)
CCn1c(=O)c2cc(C(=O)NCCN3CCOCC3)sc2c2ccccc21	HCV inh 11µM
COc1cccc(C=NN2CCCCCC2)c1OC	none (no result: AmpC no deterg, AmpC inh detg)
COc1cccc(C(=O)Nc2ccc(Oc3nnc(-c4ccccc4)c4ccccc34)cc2)c1	none (no result: AmpC no deterg, FMDV inh, AmpC inh detg, HCV inh)
COc1ccc(NC(=O)C2Cc3c(-c4cccc(C(C)=O)c4)ccnc3O2)cc1OC (stereo not given)	FMDV inh 8.91µM, HCMV antiviral -91.5 (no result: AmpC no deterg, AmpC inh detg, HCV inh)
O=C(CN1CCN(C(=O)c2ccco2)CC1)Nc1ccc(F)cc1F	none
COc1ccc(C(=O)CC(Sc2ccccc2N)c2ccc(OC)cc2)cc1 (stereo not given)	none (no result: AmpC no deterg, AmpC inh detg, HCV inh)
O=C(Nc1ccc(S(=O)(=O)NC2=NCCCCC2)cc1)c1cccs1	HCMV antiviral -102, HCV inh inconclusive (no result: AmpC inh detg)
Clc1ccc(CSc2nnc(-c3ccncc3)o2)cc1	HCMV antiviral -70.2, AmpC inh detg inconclusive, HCV inh inconclusive
COC(=O)c1ccccc1Sc1ncnc2onc(C)c12	FMDV inh 28.2µM, HCV inh inconclusive
Cc1noc(-c2ccccc2OCC(=O)Nc2ccccc2[N+](=O)[O-])n1	HCMV antiviral inconclusive (no result: AmpC no deterg, HCV inh)
FC(F)(F)c1cccc(NC(=S)NC2CCCC2)c1	HCMV antiviral -64
Cc1ccc2c(c1)C(=O)OC(C(=O)Nc1ncc(Cc3ccc(C(C)C)cc3)s1)C2 (stereo not given)	none (no result: AmpC no deterg, HCV inh)
